# Laboratory results reported in PubChem BioAssay (EPA / NIEHS).
# Some compounds were tested as several samples or in several runs, with calls that do not always agree. Active and inactive are the calls of the source. How the source made its calls: active means hit-call score of the fitted dose curve at least 0.9, where 1 is the maximum; inactive means score below 0.9.
# Read-out: Monokine induced gamma interferon (MIG), CXCL9 (gene 4283)
# Assay: BSK_hDFCGF_MIG: BioMAP Diversity Plus: hDFCGF Assay for Monokine induced gamma interferon (MIG) Biomarker Activity (AID 2283063)
# Details: primary human foreskin fibroblasts; actives raise or lower the signal
# Experimental: BSK_hDFCGF is a cell-based, multiplexed-readout assay that uses foreskin fibroblast, a human skin primary cell, with measurements taken at 24 hours after chemical dosing in a 96-well plate.BSK_hDFCGF_MIG is an assay component measured in the BSK_hDFCGF assay. It measures MIG antibody related to regulation of gene expression using ELISA technology.Data from the assay component BSK_hDFCGF_MIG was analyzed into 1 assay endpoint. This assay endpoint, BSK_hDFCGF_MIG, was analyzed with bidirectional fitting relative to DMSO as the negative control and baseline of activity. Using a type of binding reporter, gain or loss-of-signal activity can be used to understand changes in the signaling as they relate to the gene CXCL9. Furthermore, this assay endpoint can be referred to as a primary readout, because this assay has produced multiple assay endpoints where this one serves a signaling function. To generalize the intended target to other relatable targets, this assay endpoint is annotated to the cytokine intended target family, where the subfamily is chemotactic factor.
# The levels of cell surface (or secreted, indicated by the prefix "s") biomarker endpoints were measured by ELISA. Overt cytotoxicity to cells in confluent adherent cultures (all systems other than the BT system) was assessed by measuring total protein levels using sulforhodamine B (SRB) staining in parallel cultures at the time of biomarker measurements, indicated as SRB endpoints. For proliferation assays for adherent cell types, individual cell types are cultured at sub-confluence and relative cell numbers quantified by SRB staining at time points optimized for each system (48 h: 3C and CASM3C systems; 72 h: BT and HDF3CGF systems; 96 h: SAg system). SRB was performed by staining cells with 0.1% SRB after fixation with 10% TCA and reading wells at 560 nm.Viability and proliferation of PBMC (T cells) was quantified by Alamar Blue reduction for the SAg and BT systems. For PBMC viability (referred to as PBMC Cytotoxicity within the assay endpoint names), cells were plated (75,000/well in a 96-well plate) and then chemical samples added for 1 h before addition of activators, SEB and TSST-1 (20 ng/mL final concentration each). Cells were incubated for 90 h. Then, Alamar Blue (20 uL/well) (Invitrogen, Cat DAL1100) was added for 6 h, and the plates were read with a fluorescence microplate reader at 546/580 nm (excitation/emission). For PBMC proliferation, cells were plated and activated as above but incubated for only 16 h prior to addition of Alamar Blue. Plates were read after 6 h.
Compound,outcome,AC50
Cc1cc(C2(c3cc(C)c(O)cc3C)OS(=O)(=O)c3ccccc32)c(C)cc1O,inactive,–
NCCNCCN,inactive,–
CC[Si](OC(C)=O)(OC(C)=O)OC(C)=O,inactive,–
c1ccc2sc(SN(C3CCCCC3)C3CCCCC3)nc2c1,inactive,–
O=C(O)c1cn(-c2ccc(F)cc2)c2cc(N3CCNCC3)c(F)cc2c1=O,inactive,–
CC(C)(COC(=O)c1ccccc1)COC(=O)c1ccccc1,inactive,–
CNC[C@H](O)c1cccc(O)c1,inactive,–
CCn1c2ccccc2c2cc(N)ccc21,inactive,–
OC1OC[C@@H](O)[C@H](O)[C@H]1O (stereo not given in full),inactive,–
C[C@H]1C[C@@H]2[C@H]([C@@H](O)C[C@@]3(C)[C@H]2CC[C@]3(O)C(=O)CO)[C@@]2(C)C=CC(=O)C=C12,inactive,–
CCCCCCCCCCCCCCCCCC(=O)OCC(CC)CCCC (stereo not given),inactive,–
BrC1CCC(Br)C(Br)CCC(Br)C(Br)CCC1Br (stereo not given),inactive,–
C=CCOC(=O)CCC1CCCCC1,inactive,–
CC1COc2ccccc2N1C(=O)C(Cl)Cl (stereo not given),inactive,–
O=C=NC1CCC(CC2CCC(N=C=O)CC2)CC1 (stereo not given),inactive,–
O=C(O)c1ccc([N+](=O)[O-])cc1,inactive,–
CC(C)c1ccc(C(C)C)cc1,inactive,–
CCCCC(CC)COCCC#N (stereo not given),inactive,–
O=C1CCCCCCCCCCCCCCO1,inactive,–
CCCCC/C=C/C=C/C=O,–,25.1 µM (active)

Compound,outcome,AC50
Cc1ccc2n[nH]nc2c1,inactive,–
COC(=O)c1ccc(C)cc1,inactive,–
C=C[Si](OCC)(OCC)OCC,inactive,–
O=P(c1ccccc1)(c1ccccc1)c1ccccc1,inactive,–
CCC(=O)OCc1ccccc1,inactive,–
Cc1ccc(O)c(C(C)(C)C)c1,–,36.7 µM (active)
O=C1OC2(c3cc(Br)c(O)c(Br)c3Oc3c2cc(Br)c(O)c3Br)c2c(Cl)c(Cl)c(Cl)c(Cl)c21,–,11.6 µM (active)
CN(CCOc1ccc(CC2SC(=O)NC2=O)cc1)c1ccccn1 (stereo not given),inactive,–
CCCCC(CC)COC(=O)/C=C\C(=O)OCC(CC)CCCC (stereo not given),inactive,–
Nc1cc([N+](=O)[O-])ccc1O,inactive,1.88 µM (active)
O=C(O)C[C@H](O)C[C@H](O)/C=C/c1c(C2CC2)nc2ccccc2c1-c1ccc(F)cc1,inactive,–
CC(=O)Nc1ccccc1O,inactive,–
O=[N+]([O-])c1cc(C(F)(F)F)ccc1Cl,inactive,–
Cc1ccc(Nc2ccc(O)c3c2C(=O)c2ccccc2C3=O)cc1,inactive,–
CC(=O)OCCC(C)CC(C)(C)C (stereo not given),inactive,–
c1ccc2c(c1)c1cccc3ccc4cccc2c4c31,inactive,–
CCCCCCCCC=O,inactive,–
CC(=O)/C=C/C1=C(C)CCCC1(C)C,inactive,–
CC1CCC(C(C)CS)CC1S (stereo not given),–,7.33 µM (active)
